Assay results taken from PubChem BioAssay (NCI).
About 79,000 compounds went through this panel and 15% of them were active in at least one assay; those are over-represented in the sample as a whole. Values without a mark were called inactive. Activity calls are given as the source filed them. Rule as the data show it: active = growth inhibition above about 70%; inactive = the rest.

Legend:
[1] = NCI Yeast Anticancer Drug Screen. Data for the rad50 strain (AID 155);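 also: 0% = growth of vehicle-only cultures of the same strain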; details: S. cerevisiae rad50 strain growth inhibition; at 50.0 µM; stronger effect = higher value
Summary of the method: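 Cells are treated with compound, grown, and their growth is then scored against vehicle-only cultures of the same repair-deficient yeast strain.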

[2] = NCI Yeast Anticancer Drug Screen. Data for the mec2-1 strain (AID 157); details: S. cerevisiae mec2-1 strain, at 50.0 µM, stronger effect = higher value
Summary of the method: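 Using mec2-1 yeast: add compound, measure growth, express inhibition versus vehicle-treated cultures.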

[3] = NCI Yeast Anticancer Drug Screen. Data for the sgs1 mgt1 strain (AID 161);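 also: 0% = growth of cultures given vehicle only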; details: S. cerevisiae sgs1 mgt1 strain, at 50.0 µM, stronger effect = higher value
Summary of the method: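 Growth of a repair-deficient yeast mutant was monitored after compound treatment and expressed as inhibition relative to vehicle-treated cultures.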

[4] = NCI Yeast Anticancer Drug Screen. Data for the cln2 rad14 strain (AID 165);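 also: 0% = growth equal to vehicle treated cultures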; details: S. cerevisiae cln2 rad14 strain, at 50.0 µM, stronger effect = higher value
Summary of the method: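 Yeast strain cln2 rad14, bearing defects in cell cycle control and DNA repair, serves as the test system; values reflect growth inhibition compared with vehicle.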

[5] = NCI Yeast Anticancer Drug Screen. Data for the bub3 strain (AID 167); details: S. cerevisiae bub3 mutant strain, at 50.0 µM, stronger effect = higher value
Summary of the method: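 Part of a panel of yeast mutants defective in DNA damage repair or cell cycle regulation. Each strain is grown with compound, and inhibition is calculated relative to solvent-treated cultures.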

[6] = NCI Yeast Anticancer Drug Screen. Data for the mlh1 rad18 strain (AID 175); details: S. cerevisiae mlh1 rad18 strain growth inhibition; at 50.0 µM; stronger effect = higher value
Summary of the method: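 Steps: expose repair-defective yeast to compound; measure growth; express inhibition against vehicle-treated controls.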

| Compound | growth inhibition [1] | growth inhibition [2] | growth inhibition [3] | growth inhibition [4] | growth inhibition [5] | growth inhibition [6] |
| --- | --- | --- | --- | --- | --- | --- |
| O=C(Nc1cccc(Cl)c1)Oc1ccc(S(=O)(=O)F)cc1Cl | 92.3% (active) | 94.7% (active) | 95.7% (active) | 91.2% (active) | 90.9% (active) | 94.8% (active) |
| CNC(=O)N1CN(c2ccccc2)C2(CCN(Cc3ccccc3)CC2)C1=O | -29.4% | -15.8% | -15.9% | -2.8% | -10.4% | -4.1% |
| COc1ccc2c(c1)C1(C)CCN(C)CC(C1)C2O (stereo not given) | 47.2% | 13.6% | 15.6% | 22.9% | -1% | 23.2% |
| CCOP(=O)(O)OCC | -16.6% | -20.4% | -20.1% | -0.25% | 0.95% | -49.9% |
| Cc1c(Cl)cc([N+](=O)[O-])c(O)c1[N+](=O)[O-] | 6.1% | -1.45% | 5% | 30.7% | 26.1% | 7.85% |
| Nc1ccc(P(=O)(O)O)cc1 | -7.8% | -9.55% | -11.7% | -36.1% | -1.05% | -3.95% |
| COc1cc2c(cc1O)CNCC2c1ccc(O)c(C)c1 (stereo not given) | -10.8% | -14.6% | 9.55% | -13.8% | -11.4% | -4.7% |
| CC(=O)OC1CCC2(CO)C(CCC3C4CCC(=O)C4(C)CCC32)C1 (stereo not given) | 14.1% | -4.25% | 0.3% | 11.9% | 5.3% | 21.8% |
| NCc1c[nH]c2ccccc12 | -25.1% | 4.8% | -22.7% | -12.8% | -16.5% | -9.7% |
| COC(=S)NP(=O)(NC(=S)OC)NC(=S)OC | 11.7% | -3.4% | 9.65% | -35% | -1.95% | 8.25% |
| Cc1cccc(C)c1NC(=O)C(=O)C1C(=O)NC(=O)NC1=O | -45.5% | -2.6% | -6% | 15.8% | -17.1% | -31.9% |
| CCCCCCCCCCCCCCCCP(=O)(O)OP(=O)(O)OCC1OC(n2cnc3c(N)ncnc32)C(O)C1O (stereo not given) | 58.3% | 53.2% | 88.2% (active) | 58.6% | 44.6% | 80.3% (active) |
| CN1CN(c2ccccc2)C2(CCN(CCCCCCF)CC2)C1=O | -5.55% | -15.9% | -19.4% | -0.15% | -5.95% | 16.4% |
| Cc1ccccc1-n1c(/C=C\c2ccccn2)nc2ccccc2c1=O | 36.7% | 8.65% | 33.4% | 35.6% | 53.6% | 23.6% |
| O=C(c1ccccc1)P(C(=O)c1ccccc1)C(=O)c1ccccc1 | 10.9% | -5.7% | 8.2% | -75.7% | -0.05% | -5.1% |
| CN(C)C(=O)N(CCCl)N=O | 5.1% | -4.2% | 1.45% | 2.55% | 13.1% | 20.8% |
| COc1cc2c(cc1O)CC1c3c(cc(O)c(OC)c3-2)CCN1C (stereo not given) | 1.55% | -8.45% | -10.8% | -15.8% | -26.1% | 2.85% |
| CCN1CCc2cc(OC)c(OC)cc2C1 | 0.15% | 4.7% | 6.45% | -25.9% | -0.6% | 3.5% |
| COCCOC(=O)NCP(Cl)(CNC(=O)OCCOC)(CNC(=O)OCCOC)CNC(=O)OCCOC | -11.6% | -4.85% | -29.8% | -19.7% | -1.75% | -5.75% |
| ClCCN(CCCl)c1ccc(CCCCN2CCCCC2)cc1 | 20.2% | 23.2% | 21.2% | 14.2% | 19.2% | 47% |

| Compound | growth inhibition [1] | growth inhibition [2] | growth inhibition [3] | growth inhibition [4] | growth inhibition [5] | growth inhibition [6] |
| --- | --- | --- | --- | --- | --- | --- |
| N.N.N.O=[N+]([O-])[O-].O=[N+]([O-])[O-].O=[N+]([O-])[O-].O=[N+]([O-])[O-].[Co+3] | 11.6% | 20.7% | 25.5% | 31.3% | 11.8% | -1.35% |
| c1ccc2c(c1)SCCC2NC1=NCCO1 (stereo not given) | -15.2% | -13.6% | -9% | 9.45% | 8.7% | -36.3% |
| CCCCCCCC/C=C\CCCCCCCC(=O)OCC(COC(=O)CCCCCCC/C=C\CCCCCCCC)OC(=O)N(CCCl)CCCl | -29.2% | -9.25% | -18.4% | 33.6% | -24.2% | 5.45% |
| CCCCCCCCCCCCCCCC[As](=O)(O)CCCCCCCCCCCCCCCC | -6.35% | 13.7% | -17.8% | 4.25% | 7.2% | 8.55% |
| O=C1CCCN1 | -8.1% | -1.7% | 3.1% | -4.85% | -0.2% | -11.7% |
| CC(C)N1C(=O)NC(=O)C2(CCCC2)C1=O | -2.15% | 3.05% | -1.5% | -28.4% | -12.6% | -2.5% |
| CNCCc1cccs1 | -27.6% | -6.4% | 1.25% | -29.1% | 6.15% | 4.7% |
| Cc1ccc(OP(=O)(Oc2ccc(C)cc2)Oc2ccc(C)cc2)cc1.Cc1ccc(OP(=O)(Oc2ccc(C)cc2)Oc2ccc(C)cc2)cc1.Cc1ccc(OP(=O)(Oc2ccc(C)cc2)Oc2ccc(C)cc2)cc1.Cc1ccc(OP(=O)(Oc2ccc(C)cc2)Oc2ccc(C)cc2)cc1.[O-][Cl+3]([O-])([O-])O.[Zn+2] | 3.45% | 9.9% | 0.55% | 6.45% | 5.1% | -21.9% |
| c1ccc2sc(SNC3CCCCC3)nc2c1 | -29.7% | -65.1% | -60.1% | -128% | 13.6% | 2.4% |
| NNC(=O)NNC(=O)NN | -5.95% | -3.1% | -12.3% | 1.65% | -8.25% | 9.9% |
| NC(Cc1ccccc1)c1cccc2c1CCCC2 (stereo not given) | 7.35% | -7.3% | -2.55% | -21.8% | 24.4% | 40.5% |
| CCOP(=O)(OCC)/C(C#N)=C/c1cnc[nH]1 | -51.6% | -30.6% | -38% | -17.2% | -20.2% | -54.5% |
| S=C(N=Nc1ccccc1)NNc1ccccc1.[Zn+2] | 28.1% | -9.35% | 19.4% | 12.3% | 36% | 12.3% |
| C/C=C\C(C)=C/C(C)C(=O)CC(O)CC1CC(=O)NC(=O)C1 (stereo not given) | 11.6% | -20.4% | -6.9% | 11.8% | 7.85% | 13.3% |
| CCC1(O)CC(OC2CC(N(C)C)C(OC3CC(O)C(OC4CCC(=O)C(C)O4)C(C)O3)C(C)O2)c2c(cc3c(c2O)C(=O)c2c(O)ccc(O)c2C3=O)C1C(=O)OC (stereo not given) | 88.8% (active) | 90.9% (active) | 90.5% (active) | 88.4% (active) | 90% (active) | 89% (active) |
| CCC1(O)C(=O)OCc2c1cc1n(c2=O)Cc2cc3cc(N)ccc3nc2-1 (stereo not given) | 85% (active) | 88.5% (active) | 77.5% (active) | 56.8% | 56.1% | 72.2% (active) |
| CC(C)CC1N=C(NN=C(CCl)CCl)SP1(=O)NCCCCCCNP1(=O)SC(NN=C(CCl)CCl)=NC1CC(C)C (stereo not given) | 2.95% | 12.1% | 11.4% | -11.7% | 15.9% | 13.8% |
| Clc1ccc(C2CC3CCCCN3O2)cc1 (stereo not given) | 13.6% | 3% | 5.9% | -1.1% | 11.6% | 5.45% |
| CCC[As](=O)(O)c1ccc(Cl)cc1 | 88.5% (active) | 99.5% (active) | 99.2% (active) | 73.5% (active) | 94.7% (active) | 99.2% (active) |
| NNC(=O)CCC(N)C(=O)O (stereo not given) | -20.3% | -18.4% | -35.3% | -11.8% | -17.4% | -49% |
